Measurements reported in PubChem BioAssay (NCATS).
Values joined by “and” are separate entries in the source; they are usually repeats but may differ in a detail not shown here. Equal entries are not always repeated. Results filed as inconclusive are left out. Active and inactive are the calls of the source. Calls follow the shape of the dose curve; as a rule, active = well fitted curve in the direction sought with a large enough effect; inconclusive = small, poorly fitted or top-dose-only effect, or another doubt; inactive = no such curve, though single readings can be large; an effect the other way counts as inactive or inconclusive.

Experiments:
[1] = molecular target: Cytochrome P450 3A7 (Homo sapiens) (UniProt P24462); experiment: Cytochrome P450 family 3 subfamily A member 7 (CYP3A7) small molecule antagonists: luciferase biochemical qHTS assay (AID 1963596); also: nearly all actives have a fitted effect of over 40% in size; as to activity change, negative = inhibition: % is scaled to controls: 0 for no effect and ±100 for the full control effect
Cytochrome P450 3A7 (Homo sapiens), sequence (P24462 whole entry, looked up): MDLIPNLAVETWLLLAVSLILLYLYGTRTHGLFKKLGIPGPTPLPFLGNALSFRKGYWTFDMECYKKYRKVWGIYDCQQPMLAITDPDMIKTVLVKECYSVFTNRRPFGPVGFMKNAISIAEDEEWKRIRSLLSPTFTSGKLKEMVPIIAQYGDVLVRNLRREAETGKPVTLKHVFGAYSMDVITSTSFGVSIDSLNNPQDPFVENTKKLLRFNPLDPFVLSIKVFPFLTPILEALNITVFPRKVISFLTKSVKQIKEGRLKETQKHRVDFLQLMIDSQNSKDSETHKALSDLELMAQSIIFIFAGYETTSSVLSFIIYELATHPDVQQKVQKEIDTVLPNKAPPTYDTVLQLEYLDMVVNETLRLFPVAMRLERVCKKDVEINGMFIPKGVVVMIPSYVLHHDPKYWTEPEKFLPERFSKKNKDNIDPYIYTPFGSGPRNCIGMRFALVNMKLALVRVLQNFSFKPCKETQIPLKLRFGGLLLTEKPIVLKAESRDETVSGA
How it was run: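 P450-Glo luminescent assay: CYP3A7 enzyme converts a proluciferin substrate to luciferin, detected by luciferase reagent; light proportional to activity. Compounds in DMSO preincubated 10 min with enzyme-substrate mix at room temperature, then NADPH regeneration added for 1 h.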

[2] = Viability qHTS for spleen associated tyrosine kinase inhibitor (SYKi) naive MV4-11 cells (AID 1963823); also: nearly all actives have a fitted effect of over 40% in size; also: potency is read from the fitted curve at half-maximal effect
How it was run: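 SYKi-naive MV4-11 AML cells, 500 per well, were exposed to library compounds for 72 hr at 37 C, 5% CO2. Viability was then read by CellTiter-Glo luminescence after 10 min at room temperature.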

[3] = Cellular viability qHTS for adrenocortical cancer (ACC) cell line SW-13 (AID 1963989); conditions: SW-13 ACC cells viability, CellTiter-Glo, 48 h; activity (max response): stronger effect = lower value; also: nearly all actives have a fitted effect of over 65% in size; also: potency is read from the fitted curve at half-maximal effect;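 as to activity (max response): cells grown in serum-free medium with ITS supplement; % is scaled to controls: 0 for no effect and ±100 for the full control effect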
How it was run: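 Viability was read as CellTiter-Glo luminescence after 48 h compound treatment (up to 46 uM final) of SW-13 cells grown serum-free; titration curves were fit with a four-parameter logistic model to give IC50 and efficacy.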

[4] = Cellular viability qHTS for adrenocortical cancer (ACC) cell line NCI-H295R (AID 1963990); also: nearly all actives have a fitted effect of over 60% in size; also: potency is read from the fitted curve at half-maximal effect;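 as to activity change, negative = viability loss: 0% = DMSO only wells and -100% = full killing with cytotoxic reference compound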
How it was run: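 CellTiter-Glo ATP luminescence, read 48 h after compound addition, measured viability of NCI-H295R adrenocortical cells grown serum-free with ITS. Final concentrations spanned up to 46 uM. Data normalized to DMSO and doxorubicin, fitted for IC50 and maximal response.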

NC(CO)(CO)CO
inactive: Potency [1] | Potency [2] | activity (max response) [3] 12.7% | Potency [4]

O=C(O)CCCCC1CCSS1 (stereo not given)
inactive: Potency [1] | Potency [2] | activity (max response) [3] 9% | Potency [4]

C[C@@H]1CN(c2c(F)c(F)c3c(=O)c(C(=O)O)cn(C4CC4)c3c2F)C[C@H](C)N1
inactive: Potency [1] | Potency [2] | activity (max response) [3] 12.9% | Potency [4]

O=C(O)C(=O)Nc1cccc(-c2nn[nH]n2)c1
inactive: Potency [1] | Potency [2] | activity (max response) [3] 14.5% and 11% | Potency [4]

C[C@H](NC(CCc1ccccc1)C(=O)O)C(=O)N1CCC[C@H]1C(=O)O (stereo not given in full)
inactive: Potency [1] | Potency [2] | activity (max response) [3] 8.08% | Potency [4]

O=C1CC[C@@H](C(=O)O)N1
inactive: Potency [1] | activity (max response) [3] -6.66% | Potency [4]
active: Potency [2] 0.0015 µM

CN(C)CCN(Cc1cccs1)c1ccccn1
inactive: Potency [1] | Potency [2] | activity (max response) [3] 15.3% | Potency [4]

CC1CN(c2cc3c(cc2F)c(=O)c(C(=O)O)cn3-c2ccc(F)cc2F)CCN1 (stereo not given)
inactive: activity change, negative = inhibition [1] 17% [at 4.83 µM] | viability (% of control) [2] 91.3% [at 4.97 µM] | activity (max response) [3] -5.86% | activity change, negative = viability loss [4] 1.32% [at 3.81 µM]

Cc1cc(NC(=O)C2=C(O)c3ccccc3S(=O)(=O)N2C)no1
inactive: Potency [1] | Potency [2] | activity (max response) [3] -0.835% | Potency [4]

Cc1cn([C@H]2C[C@H](F)[C@@H](CO)O2)c(=O)[nH]c1=O
inactive: Potency [1] | Potency [2] | activity (max response) [3] 3.39% | Potency [4]

COc1nccnc1NS(=O)(=O)c1ccc(N)cc1
inactive: Potency [1] | Potency [2] | activity (max response) [3] 1.63% | Potency [4]

O=C(O)c1ccc(S(=O)(=O)N(Cl)Cl)cc1
inactive: Potency [1] | Potency [2] | activity (max response) [3] 9.06% | Potency [4]

CCCCCC(N)=O
inactive: Potency [1] | Potency [2] | activity (max response) [3] 5.46% | Potency [4]

CCCCC(O)/C=C(C)/C=C/C=C/C(=O)N1CCCC1=O (stereo not given)
inactive: Potency [1] | Potency [2] | activity (max response) [3] 10.5% | Potency [4]

Cc1c(C(C)C)c(=O)n(-c2ccccc2)n1C
inactive: Potency [1] | Potency [2] | activity (max response) [3] -5.23% | Potency [4]

[O-][n+]1cccc(CO)c1
inactive: Potency [1] | Potency [2] | activity (max response) [3] 9.62% | Potency [4]

CCN(CC)CC1CCCCN1CC(=O)N1c2ccccc2C(=O)Nc2cccnc21 (stereo not given)
inactive: Potency [1] | Potency [2] | activity (max response) [3] -3.91% | Potency [4]

OC1(c2ccc(Cl)cc2)CCNCC1
inactive: Potency [1] | Potency [2] | activity (max response) [3] 11.1% | Potency [4]

CCCSc1ccc2nc(NC(=O)OC)[nH]c2c1
inactive: Potency [1]
active: Potency [2] 0.668 µM | Potency [3] 0.366 µM | Potency [4] 0.82 µM

CC(CC(C#N)(c1ccccc1)C(C)C)N(C)C (stereo not given)
inactive: Potency [1] | Potency [2] | activity (max response) [3] 3.72% | Potency [4]

CC(C)(CO)[C@@H](O)C(=O)NCCCO
inactive: Potency [1] | Potency [2] | activity (max response) [3] 15.4% | Potency [4]

CCc1cccc(CC)c1NC(=O)CN(CC(=O)O)CC(=O)O
inactive: Potency [1] | Potency [2] | activity (max response) [3] 1.3% | Potency [4]

CCCCCCCCCCCCCCCCCCO
inactive: Potency [1] | Potency [2] | activity (max response) [3] -0.0263% | Potency [4]

CCN1CCC[C@H]1CNC(=O)c1cc(S(N)(=O)=O)ccc1OC
inactive: Potency [1] | Potency [2] | activity (max response) [3] 6.63% | Potency [4]

CN1C(=O)CC(c2ccccc2)C1=O (stereo not given)
inactive: Potency [1] | Potency [2] | activity (max response) [3] 5.01%

CN1C[C@@H]2C[C@H]1CN2c1cc2c(cc1F)c(=O)c(C(=O)O)cn2C1CC1
inactive: Potency [1] | Potency [2] | activity (max response) [3] -2.55% | Potency [4]

COC(=O)c1ccc(O)cc1
inactive: Potency [1] | Potency [2] | activity (max response) [3] 11.5% | Potency [4]

O=C(N[C@H]1CCC[C@H](CO)C1)C1CCN(c2nc3cc(Cl)c(-c4ccc(Cl)cc4)cc3o2)CC1
active: Potency [2] 16.6 µM | Potency [4] 12.6 µM
inactive: Potency [1] | activity (max response) [3] -10.9%

O=C1CC2(CCCC2)CC(=O)N1
inactive: Potency [1] | Potency [2] | activity (max response) [3] 11.4% | Potency [4]

O=C(Oc1ccccc1)c1ccccc1O
inactive: Potency [1] | Potency [2] | activity (max response) [3] 1.95% | Potency [4]

Nc1ncnc2c1ncn2[C@@H]1O[C@H](COP(=O)(O)O)[C@@H](O)[C@H]1O
inactive: Potency [1] | Potency [2] | activity (max response) [3] 5.55% | Potency [4]

COc1ccc(CN(CCN(C)C)c2ccccn2)cc1
inactive: Potency [1] | activity (max response) [3] 2.63% | Potency [4]
active: Potency [2] 16.8 µM

C[C@@H](c1ncncc1F)C(O)(Cn1cncn1)c1ccc(F)cc1F (stereo not given in full)
inactive: Potency [1] | Potency [2] | activity (max response) [3] 2.11% | Potency [4]

Cc1cc(=O)oc2cc(O[C@@H]3SC[C@@H](O)[C@H](O)[C@H]3O)ccc12
inactive: Potency [1] | Potency [2] | activity (max response) [3] 12.3% | Potency [4]

CN(C)CCN1CCN(c2cccc(Cl)c2)C1=O
inactive: Potency [1] | Potency [2] | activity (max response) [3] 10.1% | Potency [4]

O=S(=O)(O)NC1CCCCC1
inactive: Potency [1] | Potency [2] | activity (max response) [3] 6.85% | Potency [4]

CC[N+](C)(CC)CCOC(=O)C1c2ccccc2Oc2ccccc21
inactive: Potency [1] | Potency [2] | activity (max response) [3] -11.3% | Potency [4]

CN=C(NC#N)Nc1ccc(C2=NNC(=O)CC2C)cc1 (stereo not given)
inactive: Potency [1] | Potency [2] | activity (max response) [3] -6.43% | Potency [4]

C[C@@H](O)[C@H]1C(=O)N2C(C(=O)O)=C([C@H]3CCCO3)S[C@H]12
inactive: Potency [1] | Potency [2] | activity (max response) [3] 12.4% | Potency [4]

NS(=O)(=O)c1cc(C(=O)O)cc(N2CCCC2)c1Oc1ccccc1
inactive: Potency [1] | Potency [2] | activity (max response) [3] -0.899% | Potency [4]

CCn1c(=O)c(-c2ccc(Cl)cc2Cl)cc2cnc(Nc3ccc(N4CCNCC4)c(F)c3)nc21
inactive: Potency [1] | Potency [4]
active: Potency [2] 82 nM and 118 nM

COc1cc(C(=O)NCCCCCC(=O)O)cc(OC)c1OC
inactive: Potency [1] | Potency [2] | activity (max response) [3] 6.24% | Potency [4]

OC[C@H]1O[C@@H]2O[C@H]3[C@H](O)[C@@H](O)[C@@H](O[C@H]4[C@H](O)[C@@H](O)[C@@H](O[C@H]5[C@H](O)[C@@H](O)[C@@H](O[C@H]6[C@H](O)[C@@H](O)[C@@H](O[C@H]7[C@H](O)[C@@H](O)[C@@H](O[C@H]8[C@H](O)[C@@H](O)[C@@H](O[C@H]1[C@H](O)[C@H]2O)O[C@@H]8CO)O[C@@H]7CO)O[C@@H]6CO)O[C@@H]5CO)O[C@@H]4CO)O[C@@H]3CO
inactive: Potency [1] | Potency [2] | activity (max response) [3] -1.71% | Potency [4]

O=c1[nH]c2cc(C(F)(F)F)c(N3CCOCC3)cc2n(CP(=O)(O)O)c1=O
inactive: Potency [1] | Potency [2] | Potency [4]

Cc1cccc(C)c1NC(=O)c1cc(S(N)(=O)=O)c(Cl)cc1O
inactive: Potency [1] | Potency [2] | Potency [4]

N#CSCC(=O)O
inactive: Potency [1] | Potency [2] | activity (max response) [3] 4.51% | Potency [4]

COc1cc(OC)nc(O[C@H](C(=O)O)C(OC)(c2ccccc2)c2ccccc2)n1
inactive: Potency [1] | Potency [2] | Potency [4]

CCC(C(=O)NC(=O)NC(C)=O)c1ccccc1 (stereo not given)
inactive: Potency [1] | Potency [2] | Potency [4]

O=C(COCC(=O)N1CCN(C(c2ccccc2)c2ccccc2)CC1)Nc1ccc(Cl)cc1C(=O)O
inactive: Potency [1] | Potency [2] | activity (max response) [3] -10.1% | Potency [4]

Cc1ncc(CO)c(C=O)c1O
inactive: Potency [1] | Potency [2] | activity (max response) [3] -2.89% | Potency [4]

CC1(C)OC(=O)Nc2ccc(Br)cc21
inactive: Potency [1] | Potency [2] | activity (max response) [3] 14.6% | Potency [4]

CC(=O)OCC(=O)NCCCOc1cccc(CN2CCCCC2)c1
inactive: Potency [1] | Potency [2] | activity (max response) [3] 3.89% | Potency [4]

COC(=O)c1cccnc1
inactive: Potency [1] | Potency [2] | activity (max response) [3] 5.78% | Potency [4]

CC12CCC(CC1)C(C)(C)O2
inactive: Potency [1] | Potency [2] | activity (max response) [3] 13.8% | Potency [4]

O=C(O)c1ccc[n+]([O-])c1
inactive: Potency [1] | Potency [2] | Potency [4]

COc1cc2ncnc(Nc3ccc(F)c(Cl)c3)c2cc1NC(=O)/C=C/CN1CCCCC1
inactive: Potency [1]
active: Potency [2] 1.64 µM | Potency [3] 0.708 µM | Potency [4] 4.47 µM

CCCCN=C(N)NC(=N)N
inactive: outcome [1] | Potency [2] | activity (max response) [3] 17.9% | Potency [4]

O=C1Nc2cc(Cl)ccc2Oc2ccccc21
inactive: Potency [1] | Potency [2] | activity (max response) [3] -3.37% | Potency [4]

CCc1cc(Cl)c(OC)c(C(=O)NC[C@@H]2CCCN2CC)c1O
inactive: Potency [1] | Potency [2] | Potency [4]

CCOc1cc(OCC)c(C(=O)CCC(=O)O)cc1OCC
inactive: Potency [1] | Potency [2] | activity (max response) [3] 6% | Potency [4]

CC(C)(C)NC[C@H](O)COc1cccc2c1CCCC2=O
inactive: Potency [1] | Potency [4]
active: Potency [2] 11.9 µM

OCc1ccccc1O
inactive: Potency [1] | Potency [2] | Potency [4]

CCC(C(=O)O)c1ccc(N2Cc3ccccc3C2=O)cc1 (stereo not given)
inactive: Potency [1] | Potency [2] | activity (max response) [3] 5.42% | Potency [4]

OC1(c2ccccc2)CCNCC1
inactive: Potency [1] | Potency [2] | Potency [4]

COCCc1ccccn1
inactive: Potency [1] | activity (max response) [3] -6% | Potency [4]
active: Potency [2] 0.075 µM

C[N+]1(C)[C@@H]2CC(OC(=O)[C@H](CO)c3ccccc3)C[C@H]1[C@@H]1O[C@@H]12 (stereo not given in full)
inactive: Potency [1] | Potency [2] | activity (max response) [3] 8.81% and 11.1% | Potency [4]

Nc1nc2ncc(CNc3ccc(C(=O)N[C@@H](CCC(=O)O)C(=O)O)cc3)nc2c(=O)[nH]1
inactive: Potency [1] | Potency [2] | activity (max response) [3] 12.3% | Potency [4]

COc1cc2c3cc1Oc1cc(ccc1O)C[C@@H]1c4c(cc(OC)c(O)c4Oc4ccc(cc4)C[C@@H]3N(C)CC2)CC[N+]1(C)C
inactive: Potency [1] | Potency [2] | activity (max response) [3] -1.9% | Potency [4]
